Measured values from PubChem BioAssay (Tox21).
Inconclusive results are not listed. A number with no mark means an inactive call. Active and inactive are the calls of the source. The call rests on the fitted dose curve.
On the % scale 0 is the no-effect control and ±100 the full control effect.

Test: p53 small molecule agonists, cell-based qHTS assay with human liver microsomes (AID 1963577);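 further: p53 response element beta-lactamase reporter cells with liver microsomes plus NADPH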
Conditions: HCT-116 p53RE-bla with human liver microsomes, ratio, 16 h; series mostly up to 66 µM; activation: at the top concentration
From the text: National Center for Advancing Translational Sciences [NCATS]
Division of Preclinical Innovation [DPI]
U.S. Environmental Protection Agency [EPA]
National Institutes of Environmental Health Sciences [NIEHS]
National Toxicology Program [NTP]
U.S. Food and Drug Administration [FDA]
p53, a tumor suppressor protein, is activated following cellular insult, including DNA damage and other cellular stresses. The activation of p53 regulates cell fate by inducing DNA repair, cell cycle arrest, apoptosis, or cellular senescence. The activation of p53, therefore, is a good indicator of DNA damage and other cellular stresses. […] The activation of the reporter gene under culture conditions can be detected by fluorescence intensity.
Tox21 Assay Protocol Summary:
The p53RE-bla cells were dispensed at 4,000cells/3ul/well in 1536-well black-clear bottom plates. After the assay plates were incubated at 37 C, 5% CO2 incubator for 5 hours, 23 nL of compounds dissolved in DMSO, positive controls or DMSO only was transferred to the assay plate. Following compound addition, 3 uL of human liver microsomes (XenoTech, Kansas City, KS) at final concentration of 0.5 mg/mL and 1uL of Beta-Nicotinamide adenine dinucleotide 2-phosphate (NADPH) at final concentration of 0.5 mg/mL were transferred to the assay plate. The plates were incubated at 37 C for 16 hours. 1 uL of LiveBLAzer detection mixture was added to each well and the plates were incubated at room temperature in the dark for 2 h.
In the case of CNC(=O)Nc1ccc(Cl)c(Cl)c1, the “activation” value is reported as -7.01%. In the case of O=C1CC(c2ccc(Cl)cc2)CC(=O)N1, the “activation” value is reported as -1.68% [at 30.3 µM]. For Oc1ccc(OCc2ccccc2)cc1, the Potency was “inactive”. For Cc1cccc2c1ccc1ccccc12, the “activation” value was -8.32%. With CCc1ccc(C=O)cc1 the “activation” value was -0.458%. With CCC(C)(C)C1CCCCC1OC(C)=O (stereo not given) the “activation” value was -0.17%. In the case of C(=C\c1ccccc1)/c1ccccc1, the “activation” value is reported as -4.66%. For C=C(C)[C@@H]1CC[C@@H](C)C[C@@H]1O, the “activation” value was -2.37%. In the case of COCc1ccc(COC)cc1, the “activation” value is reported as 1.31%. For COC(=O)C1=C(C)NC(C)=C(C(=O)OCC(C)C)C1c1ccccc1[N+](=O)[O-] (stereo not given), the Potency was “inactive”. In the case of Nc1ccncc1N, the “activation” value is reported as 5.58% [at 30.3 µM]. In the case of [Cl][Eu]([Cl])[Cl], the “activation” value is reported as 0.0012%. With CCCO the “activation” value was -1.45%. For CCOC(=O)c1ccc(N)cc1, the “activation” value was -0.0454% [at 30.3 µM]. In the case of O=C1Nc2ccccc2C1=O, the “activation” value is reported as 1.99%. With CCC(=O)OCc1ccccc1 the “activation” value was -0.451%. In the case of O=C(O[C@@H]1Cc2c(O)cc(O)cc2O[C@@H]1c1cc(O)c(O)c(O)c1)c1cc(O)c(O)c(O)c1, the Potency is reported as “inactive”. For O=C(O)c1ccc(OCCCOc2ccc(C(=O)O)cc2)cc1, the “activation” value was 2.07% [at 30.3 µM]. With COC(=O)c1ccc(C)cc1C1=NC(C)(C(C)C)C(=O)N1 (stereo not given) the “activation” value was -1.69%. In the case of CSCCC=O, the Potency is reported as “inactive”. With CCO[Si](C)(C)OCC the “activation” value was 0.477%. For CCCCCCCCO[C@@H]1O[C@H](CO)[C@@H](O)[C@H](O)[C@H]1O, the “activation” value was -0.163%. For O=C1OC(=O)c2c(Cl)c(Cl)c(Cl)c(Cl)c21, the Potency was “inactive”. In the case of CCCCCCCCCC(C)=O, the “activation” value is reported as -3.99%. With C=CC(C)(O)CC/C=C(/C)CCC=C(C)C (stereo not given) the “activation” value was 0.0303%. With FC(F)(F)c1cccc(Cl)c1 the “activation” value was -0.584%. With C#CC(C)(O)CC(C)C (stereo not given) the “activation” value was 1.86%. With Cc1c(C(=O)c2c[nH]n(C)c2=O)ccc(S(C)(=O)=O)c1C1=NOCC1 the “activation” value was 1.83% [at 30.3 µM]. In the case of O=C(O)c1ccccc1OP(=O)(O)O, the “activation” value is reported as -2.23% [at 30.3 µM]. In the case of CCC(CC)C(C)CCOC(C)=O (stereo not given), the “activation” value is reported as -5.93%. For O=C1OC(=O)c2ccc3c4c(ccc1c24)C(=O)OC3=O, the “activation” value was 0.935%. For CCCC(C)C(O)CC (stereo not given), the “activation” value was -1.48%. With C[Si](C)(C)O[Si](C)(C)O[Si](C)(C)C the “activation” value was -1.17%. For CC[C@@H]1C[C@H](N(Cc2cc(C(F)(F)F)cc(C(F)(F)F)c2)C(C)=O)c2cc(C(F)(F)F)ccc2N1C(=O)OC(C)C, the “activation” value was 2.24%. For CC(=O)O[C@@H]1C[C@@H]2CC[C@@]1(C)C2(C)C, the “activation” value was -0.22%. In the case of C=C1CC/C=C(\C)CC[C@@H]2[C@@H]1CC2(C)C, the “activation” value is reported as -0.0877%. In the case of CC(C)CNCC(C)C, the “activation” value is reported as -4.17%. With O=Cc1ccc(C(=O)O)cc1 the “activation” value was -2.61%. With CC(C)(C)c1cc(C(C)(C)C)c(O)c(C(C)(C)C)c1 the Potency was “inactive”. For Cn1cc(S(C)=O)c(=O)c2ccc(F)cc21 (stereo not given), the “activation” value was 1.69% [at 30.3 µM].
